Results on 14 compounds are retold here after PubChem BioAssay (EPA / NIEHS).

Inconclusive results are not listed. The source made the active and inactive calls. Rule for the calls: active = hit-call score of the fitted dose curve at least 0.9, where 1 is the maximum; inconclusive = response in the unintended direction; inactive = score below 0.9.

A short description of assay [1]: TOX21_p53_BLA_p2_viability: Viability Assessment in the Tox21 HCT-116 p53 Agonism Beta-lactamase Assay, Phase 2 (AID 2283591).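 Note: compound exposure lasted 16 h at 37 °C; actives lower the ATP signal meaning cytotoxicity.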 The gist of the method: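 HCT-116 p53-bla cells (4000/well) rested 5 h at 37C, then received compounds in DMSO (217-fold dilution) for 16 h at 37C, 5% CO2. After the CCF4 read, CellTiter-Glo was added; ATP luminescence was read after 30 min at room temperature.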

A short description of assay [2]: TOX21_p53_BLA_p3_viability: Viability Assessment in the Tox21 HCT-116 p53 Agonism Beta-lactamase Assay, Phase 3 (AID 2283593).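 Note: cells exposed to compound for 16 h before reading.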 The essentials:
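HCT-116 cells (4000/well) rested 5 h at 37C, then got DMSO compounds by pin tool (217-fold dilution) for 16 h at 37C, 5% CO2. After the bla read, CellTiter-Glo was added and luminescence read at 30 min, room temperature.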

In assay [3] the target is Cellular tumor antigen p53 (Homo sapiens) (UniProt P04637). Briefly: TOX21_p53_BLA_p3_ratio: Tox21 HCT-116 p53 Agonism Beta-lactamase Assay, Ratio, Phase 3 (AID 2283596). The gist of the method:
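HCT116 p53-bla cells (4000/well) given compound in DMSO (217-fold dilution) after 5 h, incubated 16 h at 37C. CCF4-AM substrate 2 h at room temperature; 460/530 nm emission ratio, gain fitted against DMSO.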

For assay [4] the target is unchanged. The assay can be described thus: TOX21_p53_BLA_p5_ratio: Tox21 HCT-116 p53 Agonism Beta-lactamase Assay, Ratio, Phase 5 (AID 2283599). The gist of the method:
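HCT-116 cells carrying a p53-inducible beta-lactamase reporter were seeded at 4000 cells/well and dosed after 5 h with compound in DMSO (217-fold dilution). After 16 h at 37C, CCF4-AM substrate was added for 2 h, and the 460/530 nm emission ratio was scored as gain-of-signal versus DMSO.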

Assay [5] is described as follows: TOX21_p53_BLA_p4_viability: Viability Assessment in the Tox21 HCT-116 p53 Agonism Beta-lactamase Assay, Phase 4 (AID 2283597).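 Note: hits lower the luminescence signal meaning cytotoxicity.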 The gist of the method:
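Cells plated, 5 h pre-incubation; DMSO compounds pinned (217-fold dilution); 16 h, 37C/5% CO2; CCF4-AM 2 h RT; CellTiter-Glo 30 min RT; luminescence read.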

Assay [6] concerns the target Cellular tumor antigen p53 (Homo sapiens) (UniProt P04637). The assay can be described thus: TOX21_p53_BLA_p4_ratio: Tox21 HCT-116 p53 Agonism Beta-lactamase Assay, Ratio, Phase 4 (AID 2283601). The gist of the method: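 HCT116 cells carrying an inducible beta-lactamase reporter were plated at 4000 cells/well, rested 5 h, then exposed to compounds in DMSO (217-fold dilution) for 16 h at 37C. CCF4-AM substrate was loaded 2 h at room temperature; 460/530 nm emission ratio scored gain-of-signal versus DMSO.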

The nature of assay [7]: TOX21_p53_BLA_p5_viability: Viability Assessment in the Tox21 HCT-116 p53 Agonism Beta-lactamase Assay, Phase 5 (AID 2283600). The gist of the method: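 4000 cells/well; 5 h pre-incubation; DMSO compounds pin-transferred, 217-fold dilution; 16 h, 37C/5% CO2; CCF4-AM 2 h RT; CellTiter-Glo 30 min RT; luminescence.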

Chain of Cellular tumor antigen p53 (Homo sapiens) (P04637 whole entry, looked up): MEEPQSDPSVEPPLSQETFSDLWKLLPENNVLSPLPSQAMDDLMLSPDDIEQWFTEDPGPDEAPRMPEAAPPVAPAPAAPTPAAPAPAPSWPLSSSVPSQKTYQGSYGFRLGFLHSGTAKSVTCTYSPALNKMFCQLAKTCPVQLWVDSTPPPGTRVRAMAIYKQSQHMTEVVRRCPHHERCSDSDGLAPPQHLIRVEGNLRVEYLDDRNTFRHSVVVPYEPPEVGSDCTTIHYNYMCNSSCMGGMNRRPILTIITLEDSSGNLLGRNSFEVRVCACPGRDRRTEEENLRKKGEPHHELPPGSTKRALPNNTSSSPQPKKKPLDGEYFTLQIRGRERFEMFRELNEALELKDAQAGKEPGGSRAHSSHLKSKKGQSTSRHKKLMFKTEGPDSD

With `C[C@@H]1C[C@H]2[C@@H]3CCC4=CC(=O)C=C[C@]4(C)[C@@]3(F)[C@@H](O)C[C@]2(C)[C@H]1C(=O)CO`, the compound was classed as inactive in assay [1], in assay [2], in assay [3] and in assay [4].
On to `CNc1ccc(O)cc1`, for which the compound was classed as inactive in assay [1], in assay [3], in assay [5], in assay [4] and in assay [6]. The concentration at half-maximal activity (AC50) (usually the concentration giving half of the maximal activity seen) in assay [2] is 82 µM (active).
Regarding `OC(CCN1CCCCC1)(c1ccccc1)C1CC2C=CC1C2` (stereo unspecified), the compound was called inactive in assay [1], in assay [2], in assay [3], in assay [5] and in assay [7].
With `CCCCCCCCCCCBr`, the compound was called inactive in assay [1], in assay [2], in assay [3], in assay [5], in assay [4] and in assay [6].
Regarding `CCCCC(=O)OCC(=O)[C@H]1[C@H](C)C[C@H]2[C@@H]3C[C@H](F)C4=CC(=O)C=C[C@]4(C)[C@@]3(F)[C@@H](O)C[C@@]21C`, the compound was classed as inactive in assay [1], in assay [2], in assay [3], in assay [5] and in assay [7].
For `NS(=O)(=O)c1cc2c(cc1C(F)(F)F)NC(Cc1ccccc1)NS2(=O)=O` (stereo unspecified), the result in assay [1], in assay [2], in assay [3], in assay [4] and in assay [7] was inactive.
For `COc1ccccc1OCC(O)CN1CCN(CC(=O)Nc2c(C)cccc2C)CC1` (stereo unspecified), the compound was classed as inactive in assay [1], in assay [2], in assay [3], in assay [5] and in assay [6].
Turning to `CCCCOc1cc(C(=O)NCCN(CC)CC)c2ccccc2n1`, the outcome in assay [1], in assay [2], in assay [3], in assay [5] and in assay [6] was inactive.
For `CN1CCN(C2Cc3ccccc3Sc3ccc(Cl)cc32)CC1` (stereo unspecified), the half-maximal activity concentration (AC50) in assay [1] is 34.4 µM (active); in assay [2] it was 34.5 µM (active); in assay [5], 34.3 µM (active). For the same compound, the result in assay [3], in assay [7] and in assay [6] was inactive.
Regarding `CCCC(=O)CC`, the compound was classed as inactive in assay [1], in assay [2], in assay [3], in assay [5], in assay [7] and in assay [6].
As for `CO[C@@H]1[C@@H](O[C@@H]2O[C@H](C)[C@@H](O[C@H]3C[C@@](C)(O)[C@@H](O)[C@H](C)O3)[C@H](N(C)C)[C@H]2O)[C@@H](CC=O)C[C@@H](C)[C@@H](O[C@@H]2CC[C@H](N(C)C)[C@@H](C)O2)/C=C/C=C/C[C@@H](C)OC(=O)C[C@H]1OC(C)=O`, the call in assay [1], in assay [2], in assay [3], in assay [5], in assay [4] and in assay [6] was inactive.
As to `CCC(=O)OCC(=O)[C@@]1(OC(=O)CC)[C@H](C)C[C@H]2[C@@H]3CCC4=CC(=O)C=C[C@]4(C)[C@@]3(F)[C@@H](O)C[C@@]21C`, the compound was called inactive in assay [1], in assay [2], in assay [3], in assay [5] and in assay [7].
In the case of `CCOC(=O)c1cccnc1`, the result in assay [1], in assay [2], in assay [3], in assay [5], in assay [4] and in assay [6] was inactive.
On to `CC(CCl)OC(C)CCl` (stereo unspecified), for which the call in assay [1], in assay [2], in assay [3], in assay [5], in assay [4] and in assay [6] was inactive.
